The values that follow come from ChEMBL document CHEMBL3988442, “University of Dundee, Small-Polar-MMV Screening Library” (2021).

In all, about 69,000 compounds went through this assay and about 1,000 (1.4%) showed an effect of 50% or more. The list comes from a sample in which strong results are over-represented; it also holds similar structures and randomly drawn compounds.

The test concerns Leishmania donovani. As to the kind of experiment: Leishmania intramacrophage assay. In kind it is functional, organism-based. More on the design: scale not given: in the data most compounds retested in dose-response had high values.

With `COc1ccccc1-c1ccccc1CC1(C(=O)O)CCNCC1`, for the setting “30.3 µM, […]”, the “Percent Effect” value was -31.14%.
On to `CNS(=O)(=O)c1cccc(CNc2ccc(C(F)(F)F)nn2)c1`, for which the “Percent Effect” value (30 µM, 30.03 µM) is 12.97%.
With `CC1CCN(C(=O)C(C)N2CCc3[nH]nc(C(F)(F)F)c3C2)CC1` (stereo not given), the “Percent Effect” value (30.3 µM, […]) is 13.32%.
With `Cc1nc(CN(C)C)cc(N2CCCC(COc3ccc(F)cc3)C2)n1` (stereo not given), the “Percent Effect” value (30.3 µM, […]) was -8.427%.
For the molecule `CN(C)C[C@@H]1CN(Cc2ccccc2C#N)C[C@@H]1CO`, the “Percent Effect” value (30.3 µM, […]) is -11.66%.
Consider `O=C(CCc1ccco1)NS(=O)(=O)N1CCOc2ccccc21`, for which, where the note is “30.3 µM, […]”, the “Percent Effect” value is reported as 39.68%.
For `CCCc1noc(C2CC(=O)N(CCN(C)C)C2)n1` (stereo not given), under “30.3 µM, […]”, the “Percent Effect” value came to 24.39%.
Same read-out and setting: next, `COc1ccc(CN2CCC3(CC2)CN(c2ccccn2)CCO3)cc1.O=C(O)C(F)(F)F.O=C(O)C(F)(F)F`: -28.76%; `Cc1nnc([C@@]23CCO[C@@H]2CCN(S(=O)(=O)c2ccccc2)C3)o1`: 56.06%; `COCCN(CC1CC1)c1nc(CCN)nc2ccccc12`: 14.22%.
On the same count and under the same terms, next, `CCS(=O)(=O)N1CCOC2(CCCN(c3cnccn3)C2)C1.O=C(O)C(F)(F)F` (stereo not given): 26.09%; `NCc1ccccc1Sc1ccc(O)cc1.O=C(O)/C=C\C(=O)O`: 18.14%; `N#Cc1cnc2cc(F)cc(F)c2c1NC1CCN(CC(N)=O)CC1`: 21.49%.
As for `COc1cccc(Nc2nc(N3CCCC3)nc3c2CNCC3)c1.Cl`, the “Percent Effect” value (30.3 µM, […]) was found to be 98.87%.
The same measure, in the same setting: next, `Cc1cccc(NC(=O)CNC(=O)c2ccccc2F)c1`: -11.93%.
With `CCS(=O)(=O)N1CCN(Cc2cccnc2)c2nc(C)ccc2C1.O=C(O)C(F)(F)F.O=C(O)C(F)(F)F`, the “Percent Effect” value (30.3 µM, […]) stood at 32.81%.
In the case of `CC(C)CCNC(=O)c1c(-n2cnnn2)sc2c1CCCC2`, where the note is “30.3 µM, […]”, the “Percent Effect” value is -26.12%.
As for `Cc1cnc(CN2CCN(c3nc(C)cs3)C(C)C2)cn1` (stereo not given), the “Percent Effect” value (30.3 µM, […]) was -40.38%.
Take `CCN1CCN(S(=O)(=O)c2cc(Cl)c(Cl)cc2C)CC1`: the “Percent Effect” value (30 µM, 30.03 µM) is 23.98%.
Turning to `CCn1c(N)nc2cc(C(=O)NCCc3ccccc3C)cnc21`, the “Percent Effect” value (30 µM, 30.03 µM) stood at 29.75%.
`Cc1nc(C2CCN(C(=O)c3cc(C4CC4)[nH]n3)CC2)no1`: the “Percent Effect” value (30.3 µM, […]) is given as 23.74%.
For `COc1ccc(-c2cc(CNc3ncnc4c3CCNCC4)no2)cc1`, where the note is “30.3 µM, […]”, the “Percent Effect” value was found to be 66.16%.
Same read-out and setting: as for `CC(Nc1nc(-c2ccncc2)nc2c1CCNC2)c1ccccc1` (stereo not given), the figure is 41.34%.
With `Cc1ccc(OCC2CCCN(c3cc(C(N)=O)ccn3)C2)cc1` (stereo not given), where the note is “30.3 µM, […]”, the “Percent Effect” value is recorded as 60.08%.
Regarding `COc1ccc(CN2CC[C@H](O)[C@@H]2Cc2cnn(C)c2)cc1.O=C(O)C(F)(F)F`, under “30.3 µM, […]”, the “Percent Effect” value is reported as 36.9%.
Still for that read-out and setting: as for `Cc1nn(CCC#N)c(C)c1[C@@H]1C=C[C@@H](NCc2cccc(Cl)c2)C1`, the figure is -10.48%.
Take `O=C(CCOCc1ccccc1)NS(=O)(=O)N1CCOc2ccccc21`: the “Percent Effect” value (30.3 µM, […]) was found to be 54.49%.
Turning to `COc1c(CNCc2ccccc2-n2ccnc2)c(C)nn1C`, under “30.3 µM, […]”, the “Percent Effect” value amounted to -14%.
Same read-out and setting: next, `O=C(C1CCCO1)N1CCC2(CC1)COCCN(Cc1ccncc1)C2.O=C(O)C(F)(F)F.O=C(O)C(F)(F)F` (stereo not given): 14.9%.
In the case of `CCCOc1cccc(-c2nc3c([nH]2)CCNC3)c1`, the “Percent Effect” value (30.3 µM, […]) is listed as 25.72%.
The same measure, in the same setting: as for `O=C(c1ccc(F)c(F)c1)N1CCC[C@]2(C[C@@H](OCC3CC3)CO2)C1`, the figure is 53.63%; as for `Cc1cc(N2CCCC(O)(CN(C)C)CC2)nc(-c2ccccc2)n1` (stereo not given), 63.47%; as for `O=C(CNC(=O)C1CCCC1)NCc1cnn(-c2ccc(F)cc2F)c1`, -11%.
As to `CC(C#N)CNC(=O)Nc1ccc(Br)cc1` (stereo not given), for the setting “30.3 µM, […]”, the “Percent Effect” value was found to be 6.996%.
Same read-out and setting: next, `Cc1nc(CNCc2cccc(OC34CCCN(CC3)C4)c2)n[nH]1` (stereo not given): 36.42%; `CC(C)C(C(N)=O)c1cccc(Cl)c1` (stereo not given): 23.22%.
In the case of `CCS(=O)(=O)CC(=O)N1CCCC(c2noc(C(C)C)n2)C1` (stereo not given), the “Percent Effect” value (30.3 µM, […]) is 10.94%.
The same measure, in the same setting: next, `CCOCCN1CCN(CC(O)c2ccc(C)c(C)c2)CC1` (stereo not given): 32.27%.
Take `Cc1nn(C)c(C)c1C1CCCN1C(=O)c1ccc2nnc(C)n2c1` (stereo not given): the “Percent Effect” value (30 µM) came to 22.91%.
Turning to `CCC(CO)N(Cc1ccco1)C(=O)c1ccccc1NC` (stereo not given), the “Percent Effect” value (30.3 µM, […]) was 33.8%.
For the molecule `CCC(CO)N(Cc1ccco1)C(=O)c1ccccc1SC` (stereo not given), under “30.3 µM, […]”, the “Percent Effect” value was 54.97%.
Same read-out and setting: next, `CCC(CO)N(Cc1ccco1)C(=O)c1cccc(C)c1O` (stereo not given): 10.11%.
Same read-out and setting: next, `c1ccc(N2CCC(NCCc3ccc(-n4cccn4)cc3)CC2)nc1`: 62.72%.
The same measure, in the same setting: next, `c1cnn(-c2ccc(CCNC3CCN(C4CC4)C3)cc2)c1` (stereo not given): -4.355%; `COc1ccc(C(C)CCNC2CCN(c3ccccn3)CC2)cc1` (stereo not given): 60.53%.
Turning to `CC(CNC1CCN(c2ccccn2)CC1)Oc1ccc(F)cc1` (stereo not given), the “Percent Effect” value (30.3 µM, […]) is reported as 19.84%.
Still for that read-out and setting: as for `CC(C)COCCNC1CCN(c2ccccn2)CC1`, the figure is 16.23%.
For the molecule `FC(F)CN1CCC(NCCc2ccc(-n3cccn3)cc2)CC1`, the “Percent Effect” value (30.3 µM, […]) was 23.28%.
Take `O=C(O)C(F)(F)F.O=C(c1n[nH]c2c1CCN(Cc1nccs1)C2)N1CCCC1`: the “Percent Effect” value (30 µM, 30.03 µM) was 10.02%.
Consider `COc1cccc(-n2cc(CN(C)Cc3ccnc(C(C)C)n3)cn2)c1`, for which, under “30.3 µM, […]”, the “Percent Effect” value is given as 11.44%.
